In PubChem BioAssay AID1159580 (chemical genetic matrix, 2015):
The campaign covered roughly 5,500 compounds. About 2,000 (36%) were called active. Inconclusive results (about 18%) are left out. Cut-off read from the data, not from the text of the source: active = normalized growth mostly below about 0.91 (no sharp cut-off); inconclusive = no clear call, values can overlap the other calls; inactive = mostly above about 0.92. This is one part of the list.

Test: chemical genetic growth profiling, strain panel (AID 1159580);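 note: tested at 20 µM; growth read once vehicle control cultures reached saturation at 30 °C; 1 = growth at the plate median or of vehicle wells; lower values mean less growth of the strain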
Conditions: growth OD

Measured: normalized growth

CNCc1ccccc1
inactive: S. cerevisiae deletion strains, locus YJR066W, strain TOR1, hits give low values 0.978 | S. cerevisiae deletion strains, locus YKL009W, strain mrt4, hits give low values 0.999 | S. cerevisiae deletion strains, locus YKL068W, hits give low values 0.981 | S. cerevisiae deletion strains, locus YKL085W, strain MDH1 (second series), hits give low values 0.976 | S. cerevisiae deletion strains, locus YKL085W, strain MDH1, hits give low values 0.976 | S. cerevisiae deletion strains, locus YKL160W, strain elf1, hits give low values 1 | S. cerevisiae deletion strains, locus YKL190W, strain CNB1, hits give low values 0.996 | S. cerevisiae deletion strains, locus YKR001C, strain vps1, hits give low values 1.04 | S. cerevisiae deletion strains, locus YKR026C, strain gcn3, hits give low values 1.03 | S. cerevisiae deletion strains, locus YKR091W, strain srl3, hits give low values 1.02 | S. cerevisiae deletion strains, locus YLL001W, strain dnm1, hits give low values 1.02 | S. cerevisiae deletion strains, locus YLL026W, hits give low values 1.01 | S. cerevisiae deletion strains, locus YLL041C, strain sdh2, hits give low values 1.02 | S. cerevisiae deletion strains, locus YLR027C, strain aat2, hits give low values 0.997 | S. cerevisiae deletion strains, locus YLR039C, strain RIC1, hits give low values 1.01 | S. cerevisiae deletion strains, locus YLR058C, strain SHM2, hits give low values 0.973 | S. cerevisiae deletion strains, locus YLR102C, strain apc9, hits give low values 0.99 | S. cerevisiae deletion strains, locus YLR113W, strain HOG1, hits give low values 0.981 | S. cerevisiae deletion strains, locus YLR221C, strain rsa3, hits give low values 1.01 | S. cerevisiae deletion strains, locus YLR258W, strain gsy2, hits give low values 1.03 | S. cerevisiae deletion strains, locus YLR262C, strain YPT6 (second series), hits give low values 1.01 | S. cerevisiae deletion strains, locus YLR262C, strain YPT6, hits give low values 1 | S. cerevisiae deletion strains, locus YLR268W, strain sec22, hits give low values 1.03 | S. cerevisiae deletion strains, locus YLR320W, strain mms22, hits give low values 1.02 | S. cerevisiae deletion strains, locus YLR330W, strain CHS5, hits give low values 0.999 | S. cerevisiae deletion strains, locus YLR342W, strain FKS1 (second series), hits give low values 1.05 | S. cerevisiae deletion strains, locus YLR342W, strain FKS1, hits give low values 1.02 | S. cerevisiae deletion strains, locus YLR357W, strain rsc2, hits give low values 1.02 | S. cerevisiae deletion strains, locus YLR370C, strain arc18, hits give low values 1.02 | S. cerevisiae deletion strains, locus YLR371W, strain rom2, hits give low values 0.999 | S. cerevisiae deletion strains, locus YLR384C, strain iki3, hits give low values 1 | S. cerevisiae deletion strains, locus YLR418C, strain cdc73, hits give low values 0.991 | S. cerevisiae deletion strains, locus YML016C, strain PPZ1, hits give low values 0.996 | S. cerevisiae deletion strains, locus YML032C, strain rad52, hits give low values 0.949 | S. cerevisiae deletion strains, locus YML120C, strain ndi1, hits give low values 1.02 | S. cerevisiae deletion strains, locus YML124C, strain tub3, hits give low values 0.983 | S. cerevisiae deletion strains, locus YMR058W, strain fet3, hits give low values 0.97 | S. cerevisiae deletion strains, locus YMR078C, strain ctf18, hits give low values 0.987 | S. cerevisiae deletion strains, locus YMR125W, strain sto1, hits give low values 1.02 | S. cerevisiae deletion strains, locus YMR129W, hits give low values 1.02 | S. cerevisiae deletion strains, locus YMR205C, strain PFK2, hits give low values 1.03 | S. cerevisiae deletion strains, locus YMR223W, strain ubp8, hits give low values 0.969 | S. cerevisiae deletion strains, locus YMR231W, strain pep5, hits give low values 0.99 | S. cerevisiae deletion strains, locus YMR263W, strain SAP30, hits give low values 0.992 | S. cerevisiae deletion strains, locus YMR307W, strain GAS1, hits give low values 0.914 | S. cerevisiae deletion strains, locus YNL067W, strain RPL9B, hits give low values 0.984 | S. cerevisiae deletion strains, locus YNL071W, strain lat1, hits give low values 1.03 | S. cerevisiae deletion strains, locus YNL153C, strain GIM3, hits give low values 0.978 | S. cerevisiae deletion strains, locus YNL183C, strain NPR1, hits give low values 0.91 | S. cerevisiae deletion strains, locus YNL209W, strain ssb2, hits give low values 1.01 | S. cerevisiae deletion strains, locus YNL233W, strain BNI4, hits give low values 1.01 | S. cerevisiae deletion strains, locus YNL248C, strain rpa49, hits give low values 1.03 | S. cerevisiae deletion strains, locus YNL250W, strain rad50, hits give low values 0.981 | S. cerevisiae deletion strains, locus YNL271C, strain bni1, hits give low values 0.994 | S. cerevisiae deletion strains, locus YNL298W, strain CLA4, hits give low values 0.988 | S. cerevisiae deletion strains, locus YNL307C, strain MCK1, hits give low values 1.01 | S. cerevisiae deletion strains, locus YNL322C, strain KRE1 (second series), hits give low values 1.02 | S. cerevisiae deletion strains, locus YNL322C, strain KRE1, hits give low values 0.994 | S. cerevisiae deletion strains, locus YNR049C, strain mso1, hits give low values 1.02 | S. cerevisiae deletion strains, locus YNR052C, strain pop2, hits give low values 0.991 | S. cerevisiae deletion strains, locus YOL006C, strain TOP1, hits give low values 1.1 | S. cerevisiae deletion strains, locus YOL012C, strain htz1 1.52 | S. cerevisiae deletion strains, locus YOL147C, strain pex11, hits give low values 0.989 | S. cerevisiae deletion strains, locus YOR001W, strain rrp6, hits give low values 1.01 | S. cerevisiae deletion strains, locus YOR061W, strain CKA2, hits give low values 0.983 | S. cerevisiae deletion strains, locus YOR069W, strain VPS5, hits give low values 1 | S. cerevisiae deletion strains, locus YOR070C, strain gyp1, hits give low values 1.01 | S. cerevisiae deletion strains, locus YOR080W, strain dia2, hits give low values 1.02 | S. cerevisiae deletion strains, locus YOR083W, strain WHI5, hits give low values 1.01 | S. cerevisiae deletion strains, locus YOR106W, strain vam3, hits give low values 1.04 | S. cerevisiae deletion strains, locus YOR136W, strain idh2, hits give low values 0.996 | S. cerevisiae deletion strains, locus YOR144C, strain elg1, hits give low values 0.991 | S. cerevisiae deletion strains, locus YOR184W, strain ser1, hits give low values 1 | S. cerevisiae deletion strains, locus YOR231W, strain MKK1, hits give low values 0.987 | S. cerevisiae deletion strains, locus YOR265W, strain rbl2, hits give low values 1.01 | S. cerevisiae deletion strains, locus YOR270C, strain vph1, hits give low values 1.08 | S. cerevisiae deletion strains, locus YOR290C, strain snf2, hits give low values 1.02 | S. cerevisiae deletion strains, locus YOR316C, strain cot1, hits give low values 0.986 | S. cerevisiae deletion strains, locus YPL051W, strain arl3, hits give low values 1 | S. cerevisiae deletion strains, locus YPL055C, strain LGE1, hits give low values 0.993 | S. cerevisiae deletion strains, locus YPL078C, strain atp4, hits give low values 1.02 | S. cerevisiae deletion strains, locus YPL106C, strain sse1, hits give low values 1.01 | S. cerevisiae deletion strains, locus YPL240C, strain hsp82, hits give low values 1.02 | S. cerevisiae deletion strains, locus YPL241C, strain CIN2, hits give low values 0.995 | S. cerevisiae deletion strains, locus YPL256C, strain CLN2, hits give low values 0.973 | S. cerevisiae deletion strains, locus YPR119W, strain clb2, hits give low values 0.991 | S. cerevisiae deletion strains, locus YPR141C, strain kar3, hits give low values 0.975 | S. cerevisiae deletion strains, locus YPR163C, strain tif3, hits give low values 0.979 | S. cerevisiae deletion strains, locus YPR167C, strain met16, hits give low values 0.982 | S. cerevisiae deletion strains, strain wtn01, hits give low values 1.06 | S. cerevisiae strains, strain wild type, hits give low values 0.992
